Data taken from PubChem BioAssay (NCI).
Where “and” joins values, the source holds several entries; their conditions need not be identical. Equal values may be shown once. Compounds without any hit were thinned out: in the full panel of roughly 83,000, 20% have a hit.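 For each line, cells grew in 96-well plates with the test compound present at a single concentration for 48 hours.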 Calls of active or inactive are those of the source. How the source made its calls: active means growth percent below 10; inactive means the rest.

Tested on: HL-60(TB) leukemia
Assay: NCI-60 one-dose screen, 48 h (100 = growth as untreated, 0 = no growth, -100 = all killed)
Conditions: 10 µM unless noted

| Compound | growth |
| --- | --- |
| NCCSC(c1ccccc1)(c1ccccc1)c1ccccc1 | -17.3% (active) |
| Cc1ccc(Cl)c(NS(=O)(=O)c2ccc(-c3cnc(C4CC4)o3)cc2)c1 | -22% (active) |
| O[C@H](c1cc(C(F)(F)F)nc2c(C(F)(F)F)cccc12)[C@@H]1CCCCN1 | 52.8% (inactive) and 50.7% (inactive) |
| O=[N+]([O-])c1cnc(Sc2ccncn2)c([N+](=O)[O-])c1 | 11.3% (inactive) |
| C=C1C(=O)O[C@H]2[C@H]1CC/C(COC(=O)NCCc1ccc(OC)cc1)=C\CC[C@@]1(C)O[C@@H]21 | -22% (active) |
| OC(COc1cccc2ccccc12)CN1CCN(c2ccc(Cl)cc2)CC1 (centres undefined) | 55.5% (inactive) and 75.2% (inactive) |
| Cc1ccc(C2=Nc3c(ccc4c(C)c(C)c(=O)oc34)OC2)cc1 | 98.3% (inactive) |
| COc1ccc(/C=C2/SC(=Nc3c(C)nn(-c4ccccc4)c3N)NC2=O)cc1 | 16.6% (inactive) |
| OCc1c(-c2ccccc2)nc2sccn12 | 130% (inactive) |
| C=C(C)[C@@H]1CC[C@]2(C)[C@H](CC=C3[C@@H]4[C@H](C)[C@@H](C)CC[C@]4(CO)CC[C@]32C)[C@@]1(C)CCCN | -45.2% (active) |
| CCC(O)c1ccc(Br)cc1NC(=O)c1cccc(Cl)c1 (centres undefined) | -6.38% (active) |
| CN(C)c1ccc2nc3ccc(=[N+](C)C)cc-3sc2c1 | 0.249% (active) and -38.6% (active) and 19.8% (inactive) |
| NC(Cc1ccccc1)C(=O)NC(Cc1ccccc1)C(=O)O (centres undefined) | 105% (inactive) and 102% (inactive) |
| c1ccc(-c2nc(N3CCNCC3)c3nc(-c4ccccc4)oc3n2)cc1 | -49.6% (active) |
| O=C(c1ccc(Cl)cc1)N1CCN(c2ccnc3cc(Cl)ccc23)CC1 | 102% (inactive) |
| N#Cc1c(-c2ccc(F)cc2)nc(N=Nc2c(O)[nH]c3ccc(Cl)cc23)nc1N1CCOCC1 | 73.3% (inactive) |
| N=c1c2ccccc2nc2n1CCCCC2 | 130% (inactive) |
| Cc1nc(/N=C(\N)NC(=O)Nc2cccc([N+](=O)[O-])c2)sc1C | 39.5% (inactive) |
| CCC(C)NC(=O)c1ccccc1C (centres undefined) | 111% (inactive) |
| CSc1nc(N)nc2c1ncn2C | 75.8% (inactive) |

| Compound | growth |
| --- | --- |
| CCOC(=O)N1CCN(CCCCl)CC1 | 85.6% (inactive) |
| COc1cc(Cn2c(-c3nonc3N)nc3ccccc32)ccc1C | -3.72% (active) |
| Cc1nc2ccc(-n3ncc(C(=O)c4cc5ccccc5[nH]4)c3N)cc2[nH]1 | 36.5% (inactive) |
| Cc1cc(O)c2c(c1)C[C@H]1[C@@H]3CC[C@H]4CC(=O)CC[C@]4(C)[C@H]3CC(=O)[C@]21C | 73.9% (inactive) |
| Cc1ccc(NC(=O)CN2CCOCC2)cc1Cl | 74.2% (inactive) |
| O=C(OCc1ccc2c(Br)cc(Br)c(O)c2n1)c1cc2ccccc2[nH]1 | -46.1% (active) |
| Cc1cccc(NC2=C(C#N)C(=O)NC3(CCCC3)S2)c1 | 89.7% (inactive) |
| Cn1c(=O)c2nc(/C=C/c3ccccc3)c(=O)[nH]c2n(C)c1=S | 98.2% (inactive) |
| O=C1/C(=C/c2ccccc2)SC(=S)N1CCc1ccc(O)cc1 | 94.9% (inactive) |
| O=C(Nc1ccc(-c2nc3cc4ccccc4cc3[nH]2)cc1)c1cccc(Br)c1 | 42.3% (inactive) |
| N#Cc1cnc(NCCc2ccncc2)nc1-n1cnc2ccccc21 | 37.7% (inactive) |
| COc1ccccc1NC(=O)Cn1cc(CN2CCN(c3ccnc4cc(Cl)ccc34)CC2)nn1 | 131% (inactive) |
| O=C(O)CCCCc1ccc([N+](=O)[O-])cc1 | 74.8% (inactive) and 93.9% (inactive) |
| COC(=O)/C(CCC=C(C)C)=C1\[C@@H](OC(C)=O)C[C@@]2(C)[C@H]1CC(=O)N[C@H]1[C@@]3(C)CCNC(=O)[C@@H](C)[C@@H]3CC[C@@]12C | 102% (inactive) |
| COc1ccc(/C=C/C(=O)c2cccc(OCCCCOc3cccc(C(=O)/C=C/c4ccc(OC)c(OC)c4)c3)c2)cc1OC | 68.6% (inactive) |
| COc1ccc2c(c1)C(C)Cc1c(ncnc1-n1c(C)nc3ccccc31)N2C (centres undefined) | 1.95% (active) |
| COc1ccc2c(c1)C1=NN(C(=O)CO)[C@H](c3ccc(OC(F)(F)F)cc3)[C@@H]1CC2 | 104% (inactive) |
| Cc1ccc(/C=C2\Oc3cc(OCC(=O)c4ccc(Cl)cc4)ccc3C2=O)cc1 | 50.7% (inactive) |
| CC(C)Sc1ncnc2nc[nH]c12 | 95% (inactive) |
